Source: the supplement of paper PMC13380429

Legend:
[1] = test system: Vero E6 infected with SARS-CoV-2; experiment: morphology score (similarity to uninfected cells); higher = more like uninfected cells; details: 24 h
[2] = test system: Vero E6 infected with SARS-CoV-2; experiment: SARS-CoV-2 infection rate relative to infected DMSO; higher = more infection, active = 60 or less; details: 24 h

| Structure (SMILES) | morphology score [1] | SARS-CoV-2 infection rate [2] |
| --- | --- | --- |
| C[C@]12CC[C@@H]3c4ccc(O)cc4CC[C@H]3[C@@H]1CC[C@@H]2O [estradiol] (10 µM) | -0.0909 | 116% (inactive) |
| C=CC(=O)Nc1cccc(Nc2nc(Nc3ccc(OCCOC)cc3)ncc2F)c1 (0.833333 µM) | -0.0246 | 116% (inactive) |
| CCC(CC)CC1(C(=O)Nc2ccccc2SC(=O)C(C)C)CCCCC1 [dalcetrapib] (10 µM) | 0.152 | 111% (inactive) |
| C[N+](C)(C)[C@@H](Cc1c[nH]c(=S)[nH]1)C(=O)O [L-ergothioneine] (10 µM) | 0.0598 | 99% (inactive) |
| CCC(NC(C)C)C(O)c1ccc(O)c(O)c1 (stereo unspecified) [isoetharine] (10 µM) | 0.128 | 93% (inactive) |
| O=C1Nc2ccc(I)cc2C1=Cc1cc(Br)c(O)c(Br)c1 (10 µM) | 0.384 | 98.5% (inactive) |
| O=C(O)CSc1nnc(Br)n1-c1ccc(C2CC2)c2ccccc12 [lesinurad] (10 µM) | 0.0859 | 95% (inactive) |
| Cc1cccc(-c2n[nH]cc2-c2ccc3ncccc3n2)n1 [repsox] (10 µM) | 0.188 | 97% (inactive) |
| NC(=O)NO [hydroxyurea] (10 µM) | 0.223 | 100% (inactive) |
| Cc1nc(C)c(Cl)c(O)c1Cl [clopidol] (10 µM) | -0.0297 | 108% (inactive) |
| Sc1ncnc2nc[nH]c12 [mercaptopurine] (0.833333 µM) | 0.0241 | 108% (inactive) |
| CN1[C@@H]2CC[C@H]1C[C@@H](OC(=O)N1Cc3ccccc3NC1=O)C2 (10 µM) | 0.0635 | 108% (inactive) |
| O=[N+]([O-])c1cccc2c(Br)n[nH]c12 [3-bromo-7-nitroindazole] (10 µM) | 0.0979 | 110% (inactive) |
| CN1CCN(c2ccc3nc(-c4c(N)c5c(F)cccc5[nH]c4=O)[nH]c3c2)CC1 [dovitinib] (10 µM) | -0.00197 | 102% (inactive) |
| CC(C)Cn1cnc2c1c(=O)n(C)c(=O)n2C [isbufylline] (10 µM) | -0.0146 | 106% (inactive) |
| CC=CC1=C(C(=O)O)N2C(=O)[C@@H](NC(=O)[C@H](N)c3ccc(O)cc3)[C@H]2SC1 (mixture of isomers) [cefprozil] (10 µM) | 0.273 | 99% (inactive) |
| C1Cc2[nH]nc(-c3nn[nH]n3)c2C1 (10 µM) | -0.0417 | 109% (inactive) |
| COC(=O)c1sccc1S(=O)(=O)Nc1ccc(Nc2ccccc2)cc1OC (10 µM) | 0.112 | 95% (inactive) |
| CC(=O)Oc1cc(C(F)(F)F)ccc1C(=O)O [triflusal] (10 µM) | 0.126 | 102% (inactive) |
| COc1ccc(-c2ccc3cc(C(=O)O)ccc3c2)cc1C12CC3CC(CC(C3)C1)C2 [adapalene] (10 µM) | -0.091 | 104% (inactive) |
| COC(=O)[C@@H]1[C@H]2C[C@H]3c4[nH]c5ccccc5c4CCN3C[C@@H]2CC[C@@H]1O [yohimbine] (10 µM) | 0.0665 | 109% (inactive) |

| Structure (SMILES) | morphology score [1] | SARS-CoV-2 infection rate [2] |
| --- | --- | --- |
| N#CN=C(NCCCCCCOc1ccc(Cl)cc1)Nc1ccncc1 (10 µM) | -0.0862 | 96.5% (inactive) |
| O=P(O)(NCCCl)NCCCl [palifosfamide] (10 µM) | -0.0297 | 107% (inactive) |
| CO/N=C(\C(=O)N[C@@H]1C(=O)N2C(C(=O)O)=C(CSc3nc(C)c(CC(=O)O)s3)CS[C@H]12)c1csc(N)n1 [cefodizime] (10 µM) | 0.129 | 101% (inactive) |
| N#CCC(=O)NN [cyacetacide] (10 µM) | 0.167 | 102% (inactive) |
| CCC(=O)O[C@@H](O[P@@](=O)(CCCCc1ccccc1)CC(=O)N1C[C@H](C2CCCCC2)C[C@H]1C(=O)O)C(C)C [fosinopril] (10 µM) | -0.0286 | 104% (inactive) |
| CNC(=O)ON(C(C)=O)C(=O)NC [caracemide] (10 µM) | 0.0974 | 104% (inactive) |
| CN(C)CCn1nnnc1SCC1=C(C(=O)O)N2C(=O)[C@@H](NC(=O)Cc3csc(N)n3)[C@H]2SC1 [cefotiam] (10 µM) | 0.212 | 100% (inactive) |
| CO[C@H]1CC[C@H](N(c2cc(C3=CCCCC3)sc2C(=O)O)C(=O)[C@H]2CC[C@H](C)CC2)CC1 (10 µM) | 0.155 | 83% (inactive) |
| C[C@]12CCC(=O)C=C1C=C[C@@H]1[C@@H]2CC[C@@]2(C)[C@H]1CC[C@@]2(O)CCC(=O)O [potassium-canrenoate] (10 µM) | -0.166 | 114% (inactive) |
| CC(C)c1ccc(C(=O)c2cccs2)c(SCCCCCCCCN(C)C)n1 (0.833333 µM) | 0.361 | 94.5% (inactive) |
| COC(=O)N[C@H](C(=O)N[C@@H](Cc1ccccc1)[C@@H](O)CN(Cc1ccc(-c2ccccn2)cc1)NC(=O)[C@@H](NC(=O)OC)C(C)(C)C)C(C)(C)C [atazanavir] (10 µM) | 0.129 | 112% (inactive) |
| CCCCc1ncc(/C=C(\Cc2cccs2)C(=O)O)n1Cc1ccc(C(=O)O)cc1 [eprosartan] (10 µM) | 0.0906 | 106% (inactive) |
| CN(C)C(=O)Nc1cccc(-c2ccc(N(C)C)cc2)c1 [atglistatin] (10 µM) | 0.11 | 98% (inactive) |
| CN1CCN(CCCN2c3ccccc3Sc3ccc(S(=O)(=O)N(C)C)cc32)CC1 [thioproperazine] (10 µM) | 0.251 | 102% (inactive) |
| O=C(OCCN1CCOCC1)c1cccnc1Nc1cccc(C(F)(F)F)c1 [morniflumate] (10 µM) | 0.0767 | 108% (inactive) |
| FC(F)(F)Oc1ccc2nc(-c3ccc(OCCOCCOc4ccc(-c5nc6ccc(OC(F)(F)F)cc6[nH]5)nc4)cn3)[nH]c2c1 (10 µM) | -0.247 | 116% (inactive) |
| CCS(=O)(=O)N1CCC[C@@H]2CN3CCc4cc(OC)ccc4[C@@H]3C[C@@H]21 (10 µM) | 0.0669 | 102% (inactive) |
| OCc1cncc(F)c1 [5-fluoro-3-pyridyl-methanol] (10 µM) | 0.135 | 102% (inactive) |
| NCC1CC(=O)N(Cc2ccccc2)C1 (stereo unspecified) [nebracetam] (10 µM) | 0.0779 | 102% (inactive) |
| COc1cc([S+](C)[O-])ccc1-c1nc2cccnc2[nH]1 (stereo unspecified) [sulmazole] (10 µM) | 0.165 | 98.5% (inactive) |
| COc1ccc2cccc(CCNC(C)=O)c2c1 [agomelatine] (10 µM) | 0.11 | 114% (inactive) |

| Structure (SMILES) | morphology score [1] | SARS-CoV-2 infection rate [2] |
| --- | --- | --- |
| COc1cc(/C=C2\CCC/C(=C\c3ccc(O)c(OC)c3)C2=O)ccc1O [cyclovalone] (10 µM) | 0.0684 | 93% (inactive) |
| COc1ccc(-c2ccc(=N)n(CCCC(=O)O)n2)cc1 [gabazine] (10 µM) | -0.176 | 103% (inactive) |
| O=C(O)COc1cccc(CN(Cc2ccc(-n3cccn3)cc2)S(=O)(=O)c2cccnc2)c1 [taprenepag] (10 µM) | -0.0257 | 100% (inactive) |
| Cc1c(Cl)cccc1S(=O)(=O)Nc1nc(NCCc2ccccc2)nc2c1CN(Cc1ccccc1)CC2 (10 µM) | 0.104 | 94.5% (inactive) |
| N[C@@H](CCC(=O)N[C@@H](CSN=O)C(=O)NCC(=O)O)C(=O)O [S-nitrosoglutathione] (10 µM) | 0.164 | 104% (inactive) |
| CCCCCCCCCCCCCCCCCCCCCC(=O)O (10 µM) | 0.0564 | 108% (inactive) |
| C[C@H](Nc1ncnc2nc[nH]c12)c1cc2cccc(Cl)c2c(=O)n1-c1ccccc1 [duvelisib] (0.833333 µM) | 0.0653 | 99% (inactive) |
| CN1C(C(=O)Nc2ccccn2)=C(O)c2ccccc2S1(=O)=O [piroxicam] (10 µM) | 0.184 | 98.5% (inactive) |
| CC1=CC(=O)c2ccccc2C1=O [menadione] (10 µM) | 0.144 | 91% (inactive) |
| C/C(=C\C(=O)Nc1ccccc1C(=O)O)c1ccc2ccccc2c1 (10 µM) | 0.23 | 103% (inactive) |
| COc1ccsc1CNCC[C@@]1(c2ccccn2)CCOC2(CCCC2)C1 (10 µM) | -0.0456 | 103% (inactive) |
| O=S(=O)(O)Oc1ccc(C(c2ccc(OS(=O)(=O)O)cc2)c2ccccn2)cc1 [sodium-picosulfate] (10 µM) | 0.154 | 101% (inactive) |
| COc1ccc2cc([C@H](C)C(=O)O)ccc2c1 [naproxen] (10 µM) | -0.0223 | 106% (inactive) |
| CCc1cnc(N2CCC(c3nc(COc4ccc(-n5cnnn5)cc4)cs3)CC2)nc1 (10 µM) | 0.0438 | 97% (inactive) |
| CC(C)CN(C[C@@H](OP(=O)(O)O)[C@H](Cc1ccccc1)NC(=O)O[C@H]1CCOC1)S(=O)(=O)c1ccc(N)cc1 [fosamprenavir] (10 µM) | -0.123 | 109% (inactive) |
| Cc1ccc(S(=O)(=O)OCC(=O)Nc2ccc(C(=O)O)c(O)c2)cc1 [STAT3-inhibitor-VI] (10 µM) | 0.0369 | 110% (inactive) |
| O=C1OCCN1/N=C/c1ccc([N+](=O)[O-])o1 [furazolidone] (10 µM) | 0.0225 | 102% (inactive) |
| Cc1cc(C)c(S(=O)(=O)Nc2ccccc2C(F)(F)F)c(C)c1 (10 µM) | -0.0872 | 113% (inactive) |
| CCN(CC)CCNC(=O)c1cc(Cl)c(N)cc1OC [metoclopramide] (10 µM) | -0.00451 | 107% (inactive) |
| CC1(C)OC(=O)NC1=O [dimethadione] (10 µM) | -0.0571 | 102% (inactive) |
| Cc1c2oc3c(C)ccc(C(=O)N[C@@H]4C(=O)N[C@@H](C(C)C)C(=O)N5CCC[C@H]5C(=O)N(C)CC(=O)N(C)[C@@H](C(C)C)C(=O)O[C@@H]4C)c3nc-2c(C(=O)N[C@@H]2C(=O)N[C@@H](C(C)C)C(=O)N3CCC[C@H]3C(=O)N(C)CC(=O)N(C)[C@@H](C(C)C)C(=O)O[C@@H]2C)c(N)c1=O [actinomycin-d] (0.833333 µM) | 0.164 | 93% (inactive) |
